The values below come from PubChem BioAssay (Tox21).

Several values for one entry are separate records, joined by “and”; a condition that tells them apart may be missing. Identical values can stand only once. A number with no mark means an inactive call. Results filed as inconclusive are left out. Activity calls are given as the source filed them. Unless noted, the call rests on the fitted dose curve; in most records, active means well fitted curve in the direction sought with a large enough effect in the repeat runs; inconclusive means weak or mixed curves; inactive means no such curve, though single readings can be large; an effect the other way counts as inactive or inconclusive.

The nature of assay [1]: Caspase-3/7 induction in HepG2 cells by small molecules, qHTS assay (AID 1346978). Further: nearly all actives have a fitted effect of over 15% in size. In a few lines:
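Wild-type HepG2 cells, 2,000/well, settled 5 hr at 37 C and 5% CO2, then compound-treated for 17 hr; caspase-3/7 activity read by luminescent Caspase-Glo 3/7 after 30 min at room temperature.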
In general terms: Quantitative high-throughput screening tests each substance at several concentrations.

The nature of assay [2]: Caspase-3/7 induction in CHO-K1 cells by small molecules, qHTS assay (AID 1346980). Further: nearly all actives have a fitted effect of over 15% in size. In a few lines: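 Wild-type CHO-K1 cells exposed to compounds for 17hr at 37 C, 5% CO2. Caspase-3/7 activity then measured by Caspase-Glo 3/7 luminescence after 30min at room temperature.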
The target in assay [3] is Nuclear receptor subfamily 1 group I member 2 (Homo sapiens) (UniProt O75469). Kind of assay: Human pregnane X receptor (PXR) small molecule agonists, qHTS assay (AID 1346982). Further: nearly all actives have a fitted effect of over 35% in size. Further: potency means the concentration at half of the fitted maximal effect. In a few lines:
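PXR-Luc HepG2 reporter cells (CYP3A4-driven luciferase) in 5% charcoal-stripped FBS medium, plated 5 h before compound addition, then treated 24 h at 37C. Luciferase read by ONE-Glo luminescence after 30 min at room temperature.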

For assay [4], the target named is Nuclear receptor subfamily 1 group I member 2 (Rattus norvegicus) (UniProt Q9R1A7). Kind of assay: Rat pregnane X receptor (rPXR) activation by small molecules, qHTS assay (AID 1346983). Further: nearly all actives have a fitted effect of over 20% in size. The settings on record: rPXR luciferase reporter cells, One-Glo luminescence, 24 h; stronger effect = higher value. The gist of the method: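 Cell-based rPXR activation assay: rPXR cells, 2,000 per well, rested 5hr at 37 C, then exposed to compounds in DMSO for 24 hr at 37 C. Luciferase activity read by One-Glo luminescence after 30 min at room temperature.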

Assay [5] addresses Nuclear receptor subfamily 1 group I member 2 (Homo sapiens) (UniProt O75469). Kind of assay: CYP3A4 induction through human pregnane X receptor (PXR) by small molecules, qHTS assay (AID 1346984). Further: nearly all actives have a fitted effect of over 40% in size. The gist of the method:
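DPX-2 HepG2 cells carrying a PXR response element and CYP3A4-promoter luciferase construct, treated with compounds 24 hr at 37C. Then P450-Glo CYP3A4 Luciferin-IPA substrate (3uM final) for 3 hr at 37C, One-Glo added, luminescence read.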

Assay [6] shares this target. Kind of assay: Human pregnane X receptor (PXR) activation by small molecules, qHTS assay (AID 1346985). Further: nearly all actives have a fitted effect of over 40% in size. The gist of the method:
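DPX-2 cells (HepG2 co-transfected with a PXR response element and a CYP3A4-promoter luciferase construct) were seeded at 2,000 per well, rested 5 hr at 37C, then exposed to DMSO-dissolved compounds for 24 hr. Activation was read as luciferase luminescence.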

Assay [7] concerns the target Acetylcholinesterase (Homo sapiens) (UniProt P22303). Briefly: Acetylcholinesterase (AChE) small molecule antagonists: enzyme-based qHTS assay (AID 1347397; calls by dose curve; further: nearly all actives have a fitted effect of over 55% in size; further: potency means the concentration at half of the fitted maximal effect). To be noted: Potency: AChE enzyme activity inhibition; outcome: AChE enzyme activity inhibition. In a few lines:
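Recombinant human AChE (50 mU/mL) preincubated with compound 30 min at room temperature; acetylthiocholine plus DTNB then added, and thiocholine formation read colorimetrically after 10 min at room temperature. DMSO served as vehicle control.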

The target is the same in assay [8]. Kind of assay: Acetylcholinesterase (AChE) small molecule antagonists: fluorescence cell-based qHTS assay (AID 1347398; calls by dose curve; further: nearly all actives have a fitted effect of over 50% in size; further: potency means the concentration at half of the fitted maximal effect). The settings on record: Potency: AChE activity; outcome: AChE activity. In a few lines:
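SH-SY5Y cells (2000/well), attached overnight, incubated with compound 30 min at 37 C. Acetylthiocholine plus Thiolite Green then added for 40 min at room temperature. Thiocholine fluorescence (Ex/Em 490/520 nm) reports cellular AChE activity.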

Assay [9] shares this target. Kind of assay: Acetylcholinesterase (AChE) small molecule antagonists: enzyme-based qHTS assay with human liver microsomes (AID 1347399; calls by dose curve; further: nearly all actives have a fitted effect of over 60% in size; further: potency means the concentration at half of the fitted maximal effect). The settings on record: Potency: qHTS inhibition; outcome: qHTS inhibition. The gist of the method: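 Recombinant human AChE (50 mU/mL in the enzyme mix) and human liver microsomes (0.25 mg/mL final) were preincubated with compound and NADPH (0.25 mg/mL final) for 30 min at 37 C. Acetylthiocholine/DTNB was then added; thiocholine was read colorimetrically after 10 min at room temperature.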

Assay [10] addresses Cytochrome P450 2D6 (Homo sapiens) (UniProt P10635). Kind of assay: Cytochrome P450 Family 2 Subfamily D Member 6 (CYP2D6) small molecule antagonists: luciferase reporter qHTS assay (AID 1671196). Further: nearly all actives have a fitted effect of over 50% in size. Further: potency means the concentration at half of the fitted maximal effect. The gist of the method: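 Cell-free P450-Glo system: CYP2D6 with proluciferin substrate was pre-incubated with compound for 10 min, then reacted with NADPH regeneration for 1 h at room temperature. Luciferin product was detected after 20 min, and data were reported as relative luminescence units.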

Assay [11] deals with Cytochrome P450 2C19 (Homo sapiens) (UniProt P33261). Kind of assay: Cytochrome P450 Family 2 Subfamily C Member 19 (CYP2C19) small molecule antagonists: luciferase reporter qHTS assay (AID 1671197). Further: nearly all actives have a fitted effect of over 65% in size. Further: potency means the concentration at half of the fitted maximal effect. The gist of the method:
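Quantitative high-throughput screen of the Tox21 library using CYP2C19 with proluciferin substrate. Reaction: NADPH regeneration, 37C, 1 h, after 10 min compound preincubation at room temperature. Readout: luminescence.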
(In general: A reporter such as luciferase makes a cellular process visible.)

Assay [12] addresses Cytochrome P450 2C9 (Homo sapiens) (UniProt P11712). Kind of assay: Cytochrome P450 Family 2 Subfamily C Member 9 (CYP2C9) small molecule antagonists: luciferase reporter qHTS assay (AID 1671198). Further: nearly all actives have a fitted effect of over 50% in size. Further: potency means the concentration at half of the fitted maximal effect. In a few lines:
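P450-Glo proluciferin substrate with CYP2C9 enzyme; 10 min RT preincubation, then NADPH regeneration 1 h at 37C; luciferin detection reagent 20 min RT, luminescence in relative luminescence units.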

Assay [13] deals with Cytochrome P450 1A2 (Homo sapiens) (UniProt P05177). Briefly: Cytochrome P450 Family 1 Subfamily A Member 2 (CYP1A2) small molecule antagonists: luciferase reporter qHTS assay (AID 1671199). Further: nearly all actives have a fitted effect of over 50% in size. Further: potency means the concentration at half of the fitted maximal effect. In a few lines: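 P450-Glo CYP1A2 enzyme–proluciferin substrate mix with compound 10 min at room temperature, then NADPH regeneration 1 h at room temperature. Luciferin detection reagent added, luminescence read after 20 min; furafylline positive control.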
Cytochrome P450 1A2 (Homo sapiens), sequence (P05177 whole entry, looked up): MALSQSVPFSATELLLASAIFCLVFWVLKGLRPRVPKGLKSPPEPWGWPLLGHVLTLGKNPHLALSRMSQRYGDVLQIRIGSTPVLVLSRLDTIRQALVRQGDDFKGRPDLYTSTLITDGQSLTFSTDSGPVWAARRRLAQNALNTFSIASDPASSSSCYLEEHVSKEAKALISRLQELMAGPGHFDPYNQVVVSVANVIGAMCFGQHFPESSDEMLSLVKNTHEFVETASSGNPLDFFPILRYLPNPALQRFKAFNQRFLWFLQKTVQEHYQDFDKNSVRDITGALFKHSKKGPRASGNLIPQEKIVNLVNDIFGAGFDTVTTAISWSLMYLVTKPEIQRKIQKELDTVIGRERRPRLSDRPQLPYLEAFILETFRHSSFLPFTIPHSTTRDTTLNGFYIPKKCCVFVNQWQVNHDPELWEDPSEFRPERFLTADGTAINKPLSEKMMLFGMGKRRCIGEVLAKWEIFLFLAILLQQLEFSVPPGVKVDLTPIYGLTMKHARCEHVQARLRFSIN

Assay [14] deals with Voltage-gated inwardly rectifying potassium channel KCNH2 (Homo sapiens) (UniProt Q12809). Briefly: Human Ether-a-go-go-Related Gene (hERG) channel small molecule antagonists: fluorescence cell-based qHTS assay (AID 1671200). Further: nearly all actives have a fitted effect of over 50% in size. Further: potency means the concentration at half of the fitted maximal effect. The gist of the method:
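Quantitative HTS in hERG-U2OS cells: thallium entry through the channel reports activity, read as continuous 480/540 nm fluorescence over 2 min after stimulus addition.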

The target of assay [15] is Cytochrome P450 3A4 (Homo sapiens) (UniProt P08684). Briefly: Cytochrome P450 Family 3 Subfamily A Member 4 (CYP3A4) small molecule antagonists: luciferase reporter qHTS assay (AID 1671201). Further: nearly all actives have a fitted effect of over 50% in size. Further: potency means the concentration at half of the fitted maximal effect. In a few lines: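 Inhibition of CYP3A4 is measured as loss of light: the enzyme converts a proluciferin substrate to luciferin, detected luminescently. Reaction ran 1 h at room temperature with NADPH regeneration after a 10 min compound preincubation.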
Cytochrome P450 3A4 (Homo sapiens), sequence (P08684 whole entry, looked up): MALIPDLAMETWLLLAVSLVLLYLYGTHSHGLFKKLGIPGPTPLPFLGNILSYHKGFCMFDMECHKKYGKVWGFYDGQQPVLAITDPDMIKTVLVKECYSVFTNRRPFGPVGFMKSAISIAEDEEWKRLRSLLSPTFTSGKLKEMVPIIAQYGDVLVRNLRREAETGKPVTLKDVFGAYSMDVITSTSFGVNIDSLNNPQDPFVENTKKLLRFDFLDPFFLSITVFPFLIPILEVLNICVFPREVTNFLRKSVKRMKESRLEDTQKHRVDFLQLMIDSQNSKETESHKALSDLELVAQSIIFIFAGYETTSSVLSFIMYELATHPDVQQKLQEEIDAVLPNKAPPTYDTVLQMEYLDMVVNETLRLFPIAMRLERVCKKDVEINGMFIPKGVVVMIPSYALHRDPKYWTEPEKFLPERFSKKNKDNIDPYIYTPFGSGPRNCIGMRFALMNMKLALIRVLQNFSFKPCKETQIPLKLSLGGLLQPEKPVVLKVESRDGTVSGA

The nature of assay [16]: Human pregnane X receptor (PXR) small molecule agonists, qHTS cell viability counter screen (AID 1346977). Further: nearly all actives have a fitted effect of over 50% in size. In a few lines: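 Measures live-cell protease fluorescence (CellTiter-Fluor) in PXR-Luc HepG2 cells treated 24hr with compounds at 37C. Cells had 5hr to attach before pin transfer of DMSO solutions.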
The nature of assay [17]: Caspase-3/7 induction in CHO-K1 cells by small molecules, qHTS cell viability counter screen (AID 1346979). Further: nearly all actives have a fitted effect of over 35% in size. In a few lines: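 In the same wells as the caspase read, viability of compound-treated wild-type CHO-K1 cells was assessed using CellTiter-Fluor, added after 16hr at 37C and measured by fluorescence following 1hr further incubation.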
In assay [18] the target is Acetylcholinesterase (Homo sapiens) (UniProt P22303). Briefly: Acetylcholinesterase (AChE) small molecule antagonists: colormetric cell-based qHTS assay (AID 1347395; calls by dose curve; further: nearly all actives have a fitted effect of over 30% in size; further: potency means the concentration at half of the fitted maximal effect). In a few lines:
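Endogenous AChE of human neuroblastoma SH-SY5Y cells was measured with an Ellman-type DTNB/acetylthiocholine mix. Compound pretreatment lasted 30 min at 37 C; substrate reaction ran 90 min at 37 C.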

The nature of assay [19]: Caspase-3/7 induction in HepG2 cells by small molecules, qHTS cell viability counter screen (AID 1346981). Further: series mostly up to about 92 µM; nearly all actives have a fitted effect of over 30% in size. In a few lines: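 Wild-type HepG2 cells, 2,000/well, settled 5 hr at 37 C, 5% CO2 before compound addition. Viability read by CellTiter-Fluor fluorescence, reagent added after 16 hr compound exposure, then 1 hr at 37C, in the same wells as the caspase read.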
On the % scale 0 is the no-effect control and ±100 the full control effect.

Nuclear receptor subfamily 1 group I member 2 (Homo sapiens), sequence (O75469 whole entry, looked up): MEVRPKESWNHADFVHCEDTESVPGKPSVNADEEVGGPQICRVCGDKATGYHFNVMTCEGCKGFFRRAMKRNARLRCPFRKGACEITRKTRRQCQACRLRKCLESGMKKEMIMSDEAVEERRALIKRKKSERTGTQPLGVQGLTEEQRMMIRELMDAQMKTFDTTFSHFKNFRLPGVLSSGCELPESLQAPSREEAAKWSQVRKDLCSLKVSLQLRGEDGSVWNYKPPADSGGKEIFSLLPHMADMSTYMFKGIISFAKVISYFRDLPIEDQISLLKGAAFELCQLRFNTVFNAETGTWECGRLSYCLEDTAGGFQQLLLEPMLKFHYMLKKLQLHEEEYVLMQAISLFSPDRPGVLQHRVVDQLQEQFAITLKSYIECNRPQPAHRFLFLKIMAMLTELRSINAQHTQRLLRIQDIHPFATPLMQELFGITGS
Cytochrome P450 2C19 (Homo sapiens), sequence (P33261 whole entry, looked up): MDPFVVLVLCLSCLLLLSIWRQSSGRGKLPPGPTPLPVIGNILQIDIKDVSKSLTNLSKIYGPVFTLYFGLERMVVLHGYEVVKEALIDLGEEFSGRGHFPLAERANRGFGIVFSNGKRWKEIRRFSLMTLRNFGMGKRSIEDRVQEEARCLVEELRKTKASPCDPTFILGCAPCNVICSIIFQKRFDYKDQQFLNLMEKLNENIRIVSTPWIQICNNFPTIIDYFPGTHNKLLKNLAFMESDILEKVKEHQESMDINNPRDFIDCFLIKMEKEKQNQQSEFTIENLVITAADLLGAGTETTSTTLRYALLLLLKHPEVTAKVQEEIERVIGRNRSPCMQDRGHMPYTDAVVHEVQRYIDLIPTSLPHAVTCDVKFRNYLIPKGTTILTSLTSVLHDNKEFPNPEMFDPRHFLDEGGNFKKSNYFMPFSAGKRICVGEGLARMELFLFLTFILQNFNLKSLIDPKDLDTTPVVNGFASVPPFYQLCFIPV
Voltage-gated inwardly rectifying potassium channel KCNH2 (Homo sapiens), sequence (Q12809 whole entry, looked up): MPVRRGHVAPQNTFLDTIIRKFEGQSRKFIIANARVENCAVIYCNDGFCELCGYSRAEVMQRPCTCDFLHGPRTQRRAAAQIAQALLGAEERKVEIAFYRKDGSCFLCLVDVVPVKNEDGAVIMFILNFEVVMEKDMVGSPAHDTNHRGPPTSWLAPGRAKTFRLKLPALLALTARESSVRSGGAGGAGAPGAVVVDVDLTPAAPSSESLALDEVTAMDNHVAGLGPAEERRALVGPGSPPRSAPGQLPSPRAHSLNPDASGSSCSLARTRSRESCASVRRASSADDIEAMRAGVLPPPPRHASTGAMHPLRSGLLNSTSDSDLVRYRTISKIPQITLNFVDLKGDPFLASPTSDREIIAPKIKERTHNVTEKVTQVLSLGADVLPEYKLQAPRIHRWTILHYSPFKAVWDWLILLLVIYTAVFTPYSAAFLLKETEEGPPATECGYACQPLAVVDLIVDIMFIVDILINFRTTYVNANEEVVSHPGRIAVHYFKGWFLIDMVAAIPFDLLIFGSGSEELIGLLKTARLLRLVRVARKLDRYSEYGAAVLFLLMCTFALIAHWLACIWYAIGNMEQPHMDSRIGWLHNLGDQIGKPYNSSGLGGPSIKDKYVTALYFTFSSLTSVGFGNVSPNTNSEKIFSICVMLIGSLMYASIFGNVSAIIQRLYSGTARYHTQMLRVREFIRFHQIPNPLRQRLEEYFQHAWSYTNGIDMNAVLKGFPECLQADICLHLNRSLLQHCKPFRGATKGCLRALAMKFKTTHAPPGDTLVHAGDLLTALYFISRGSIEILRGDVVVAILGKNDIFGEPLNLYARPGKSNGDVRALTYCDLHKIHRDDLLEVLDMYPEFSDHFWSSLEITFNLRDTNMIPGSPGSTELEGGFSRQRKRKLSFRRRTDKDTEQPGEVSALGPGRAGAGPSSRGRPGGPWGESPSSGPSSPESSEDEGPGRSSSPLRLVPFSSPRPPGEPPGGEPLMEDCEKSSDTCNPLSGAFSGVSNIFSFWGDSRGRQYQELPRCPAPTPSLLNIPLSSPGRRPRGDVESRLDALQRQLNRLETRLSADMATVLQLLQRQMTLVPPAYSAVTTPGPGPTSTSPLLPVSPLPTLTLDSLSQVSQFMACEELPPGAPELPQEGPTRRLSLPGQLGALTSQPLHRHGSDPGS
Cytochrome P450 2C9 (Homo sapiens), sequence (P11712 whole entry, looked up): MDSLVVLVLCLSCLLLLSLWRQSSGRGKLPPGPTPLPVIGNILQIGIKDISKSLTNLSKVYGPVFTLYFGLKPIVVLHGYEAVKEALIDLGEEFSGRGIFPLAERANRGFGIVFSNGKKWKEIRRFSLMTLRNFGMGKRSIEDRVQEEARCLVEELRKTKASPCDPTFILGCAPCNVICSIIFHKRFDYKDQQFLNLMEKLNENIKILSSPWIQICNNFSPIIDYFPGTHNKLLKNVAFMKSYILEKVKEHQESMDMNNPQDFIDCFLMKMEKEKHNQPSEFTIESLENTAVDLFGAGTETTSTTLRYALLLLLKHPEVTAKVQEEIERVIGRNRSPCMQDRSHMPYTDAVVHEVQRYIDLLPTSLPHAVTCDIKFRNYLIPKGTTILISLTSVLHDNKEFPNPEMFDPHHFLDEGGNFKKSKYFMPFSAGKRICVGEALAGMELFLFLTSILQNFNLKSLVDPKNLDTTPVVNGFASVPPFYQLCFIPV
Cytochrome P450 2D6 (Homo sapiens), sequence (P10635 whole entry, looked up): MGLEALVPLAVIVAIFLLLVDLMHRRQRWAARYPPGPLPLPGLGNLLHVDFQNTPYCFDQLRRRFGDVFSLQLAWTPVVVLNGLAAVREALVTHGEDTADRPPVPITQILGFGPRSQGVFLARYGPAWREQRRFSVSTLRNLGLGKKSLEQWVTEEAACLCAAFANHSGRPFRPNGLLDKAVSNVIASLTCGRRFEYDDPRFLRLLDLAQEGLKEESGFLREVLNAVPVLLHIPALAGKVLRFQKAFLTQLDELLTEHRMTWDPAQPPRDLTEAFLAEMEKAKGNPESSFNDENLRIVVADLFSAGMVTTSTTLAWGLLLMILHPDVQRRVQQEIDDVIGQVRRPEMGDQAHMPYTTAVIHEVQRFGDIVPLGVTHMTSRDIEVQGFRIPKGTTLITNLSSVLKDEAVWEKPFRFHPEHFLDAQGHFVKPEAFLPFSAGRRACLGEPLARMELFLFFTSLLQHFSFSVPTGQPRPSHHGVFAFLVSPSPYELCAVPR
Acetylcholinesterase (Homo sapiens), sequence (P22303 whole entry, looked up): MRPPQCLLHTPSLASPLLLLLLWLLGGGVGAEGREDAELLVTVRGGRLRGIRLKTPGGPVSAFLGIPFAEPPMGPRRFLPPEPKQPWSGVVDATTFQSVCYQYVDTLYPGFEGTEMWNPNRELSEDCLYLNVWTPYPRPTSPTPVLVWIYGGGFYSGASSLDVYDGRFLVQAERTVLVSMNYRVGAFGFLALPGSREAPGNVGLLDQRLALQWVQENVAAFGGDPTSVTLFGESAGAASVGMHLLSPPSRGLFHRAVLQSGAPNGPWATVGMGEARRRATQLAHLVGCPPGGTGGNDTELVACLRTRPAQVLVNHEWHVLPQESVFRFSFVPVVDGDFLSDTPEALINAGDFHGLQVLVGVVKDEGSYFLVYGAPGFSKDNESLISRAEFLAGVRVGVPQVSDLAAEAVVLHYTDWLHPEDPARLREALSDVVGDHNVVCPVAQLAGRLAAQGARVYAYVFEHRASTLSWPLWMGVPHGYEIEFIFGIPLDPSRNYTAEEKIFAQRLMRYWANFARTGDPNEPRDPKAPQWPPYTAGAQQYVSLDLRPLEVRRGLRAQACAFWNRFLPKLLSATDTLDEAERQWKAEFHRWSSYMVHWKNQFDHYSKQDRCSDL

For `CC(C)(C)NCC(O)c1cc(Cl)c(N)c(C(F)(F)F)c1` (stereo not drawn), the Potency result in assay [1], in assay [2], in assay [3], in assay [6], in [7] and in assay [8] was “inactive” each time. Moreover, the Potency result in assay [9], in [11], in assay [12], in [13], in assay [14] and in [15] was “inactive” each time. The max activation in [4] is 8.47%. Also, the call in assay [5] was inactive. Also, the Potency in assay [10] was 15.5 µM (active).
Consider `C[Si](Cn1cncn1)(c1ccc(F)cc1)c1ccc(F)cc1`, for which the Potency entry in assay [2], in assay [7], in assay [8] and in [9] was “inactive” in each case. The Potency in assay [3] is 31.6 µM (active) and 15.4 µM (active); in [10], 26 µM (active) and 31.7 µM (active); in [11] it was 58.3 nM (active) and 39.9 nM (active); in assay [12], 1.84 µM (active) and 2 µM (active); in assay [13] it was 32.8 µM (active) and 20 µM (active); in assay [14] it was 45.1 µM (active). Besides, the Potency in assay [15] is 104 nM (active) and 126 nM (active).
In the case of `O=C(O)COc1cc(Cl)c(Cl)cc1Cl`, the Potency entry in assay [16], in [17], in assay [2], in [3], in assay [18] and in assay [7] was “inactive” in each case. In addition, the Potency entry in [8], in assay [9], in assay [10], in assay [11], in assay [13] and in assay [14] was “inactive” in each case. Besides, the Potency result in assay [15] is “inactive”. In [12], the Potency is 63.4 µM (active) and 39.9 µM (active).
Take `Nc1ccccc1C(=O)OCCc1ccccc1`: the Potency result in assay [16], in assay [2], in [19], in [18], in [7] and in [8] was “inactive” in each case. The Potency result in assay [9] and in assay [14] was “inactive” each time. Also, the Potency is 48.8 µM (active) and 30.6 µM (active) in assay [3]; 5.66 µM (active) and 8.94 µM (active) in [11]; 31.8 µM (active) and 35.6 µM (active) in assay [12]; 7.13 µM (active) and 7.1 µM (active) in [13].
With `C=CCc1ccccc1O`, the Potency result in [16], in [17], in assay [2], in assay [3], in assay [18] and in assay [7] was “inactive” in each case. The Potency entry in [8], in assay [9], in assay [11], in assay [14] and in assay [15] was “inactive” throughout. The Potency in assay [13] is 31.7 µM (active).
On to `C[C@H]1[C@@H]2Cc3ccc(O)cc3[C@@]1(C)CCN2C`, for which the Potency entry in assay [1], in assay [17], in assay [2], in assay [19], in assay [3] and in assay [12] was “inactive” throughout. Further, the Potency result in [13], in [14] and in [15] was “inactive” each time. For the same molecule, the Potency in assay [18] was 15.2 µM (active); in [7], 33.9 µM (active); in assay [8], 2.14 µM (active); in [9] it was 191 µM (active); in assay [10], 33.9 µM (active); in assay [11], 53.8 µM (active).
Consider `CN(C)N`, for which the Potency result in assay [16], in [2], in assay [19], in assay [3], in assay [18] and in assay [7] was “inactive” throughout. Besides, the Potency entry in assay [8], in assay [9], in [10], in assay [12], in assay [14] and in assay [15] was “inactive” in each case. In addition, in assay [13], the Potency is 35.6 µM (active).
Take `SCc1ccccc1`: the Potency result in assay [16], in assay [2], in [19], in assay [3], in assay [7] and in assay [8] was “inactive” in each case. The Potency result in [9] and in [15] was “inactive” throughout. The Potency in [11] was 7.31 µM (active); in assay [12], 36.6 µM (active); in assay [13], 32.6 µM (active).
